A selection: hits, their analogues and other compounds. The true share with any hit is near 1.6%.
KCNQ2 inh: rat KCNQ2 potassium channel inhibitors, primary screen, cell-based, CHO-K1, FluxOR thallium flux, B-score; Potassium voltage-gated channel subfamily KQT member 2 (Rattus norvegicus), O88943; 20 min; hits give low values; B-score at 10 µM; 310,000 tested, 1.1% active;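 active means fluorescence ratio B-score at most minus 3 library SDs, with starting brightness B-score within 2 library SDs, cut at about -5.5 in these data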
KCNQ2 enhance: potentiators of rat KCNQ2 potassium channel. Potassium voltage-gated channel subfamily KQT member 2 (Rattus norvegicus), O88943. 310,000 tested, 0.54% active. CHO-K1 KCNQ2, FluxOR thallium flux fluorescence; hits give high values. B-score at 10 µM;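 active means fluorescence ratio B-score at least 3 SD of library B-scores, with initial fluorescence B-score within 3 of them, cut at about 5.3 in these data; same plate scores as AID 2156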;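 further: B-score of peak minus minimum over baseline fluorescence ratio after K+ and Tl+ stimulus; positive B-score means potentiation of KCNQ2 with more thallium influx and brighter signal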
Kir21 conf inh: mouse Kir2.1 channel blockers, retest, confirmation, cell-based, FluxOR thallium flux, duplicate; shares compounds with KCNQ2 enhance; Kir2.1-expressing cells, FluxOR thallium flux fluorescence; hits give low values; Tl flux remaining, % of negative control (hits give low values), % at 10 µM; 2,300 tested, 41% active; AID 2032, 2009;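 active means Primary-screen hit whose thallium flux fell at least 3 control SD below untreated wells in both duplicates, with normal baseline fluorescence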;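 further: 0% = blank wells without stimulus and 100% = stimulated no-compound controls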
Target sequence (P35561 whole entry, looked up): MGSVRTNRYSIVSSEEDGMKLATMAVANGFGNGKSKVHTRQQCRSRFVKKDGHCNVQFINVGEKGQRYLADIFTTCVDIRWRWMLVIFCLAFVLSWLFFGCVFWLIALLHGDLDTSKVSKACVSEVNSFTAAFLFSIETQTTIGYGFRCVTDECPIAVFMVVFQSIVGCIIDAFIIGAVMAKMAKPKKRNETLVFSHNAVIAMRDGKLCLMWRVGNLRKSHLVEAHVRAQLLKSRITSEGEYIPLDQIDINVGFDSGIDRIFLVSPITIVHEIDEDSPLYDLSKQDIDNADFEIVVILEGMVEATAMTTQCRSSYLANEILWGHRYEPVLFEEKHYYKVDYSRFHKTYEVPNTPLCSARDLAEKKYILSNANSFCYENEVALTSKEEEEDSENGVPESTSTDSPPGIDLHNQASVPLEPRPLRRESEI
HEK293 Tl flux: parental HEK293 activity in Kir2.1 inhibitor counter-screen. shares compounds with KCNQ2 enhance. parental HEK293 cells, FluxOR thallium flux fluorescence; 0% = unstimulated blank wells. FluxOR signal as % of negative control (100 = no effect), % at 10 µM. 2,300 tested, 19% active;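 active means dye signal at least 3 control SD above or below untreated wells in both duplicates, raw fluorescence within 3, either direction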;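 further: percent is based on the flux ratio of peak minus minimum fluorescence over baseline F0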
CHO-K1 Tl ctr: nonspecific thallium flux increase in parental CHO-K1, confirmation, counter-screen for KCNQ2 potentiator project, cell-based, FluxOR thallium flux, duplicate; shares compounds with KCNQ2 enhance; parental CHO-K1 cells, FluxOR thallium flux fluorescence; zero = vehicle mean+3SD, 100% = vehicle-minus-blank window; activity increase over 3SD of controls, % at 10 µM; 1,200 tested, 43% active;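 active means signal rise of at least 3 SD above the untreated control mean, in both duplicate wells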;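 further: counter screen of KCNQ2 potentiator hits so any rise reflects channel-independent effects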
KCNQ1 pot spec: human KCNQ1 channel potentiation off-target, confirmation, selectivity assay for KCNQ2 potentiator project, cell-based, CHO, FluxOR thallium flux | shares compounds with KCNQ2 enhance | 1,200 tested, 28% active | CHO KCNQ1 stable, FluxOR thallium flux fluorescence; beyond 3SD, as % of vehicle-control signal | activation over 3SD threshold, % at 10 µM;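 active means fluorescence ratio rise of at least 3 SD of vehicle wells above their mean, in both replicate wells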;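 further: 0% = vehicle mean plus 3 SD and 100% = vehicle minus unstimulated blank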
KCNQ2 pot confirm: rat KCNQ2 channel potentiators, confirmation, cell-based, CHO, FluxOR thallium flux, duplicate. shares compounds with KCNQ2 enhance. CHO-KCNQ2 cells, FluxOR thallium flux fluorescence. potentiation, less the hit threshold, % at 10 µM. 1,200 tested, 68% active;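 active means fluorescence ratio rising 3 SD or more over the vehicle control mean in both replicates, plus primary screen hit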;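 further: peak minus minimum thallium fluorescence divided by baseline after K/Tl stimulus; 0% = vehicle mean plus 3 SD and 100% = vehicle minus unstimulated blank difference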
Kir21 spec: mouse Kir2.1 channel activation off-target, confirmation, selectivity assay for KCNQ2 potentiator project, cell-based, HEK293, FluxOR thallium flux. shares compounds with KCNQ2 enhance. HEK293 Kir2.1, FluxOR thallium flux fluorescence. activity over 3SD threshold, % at 10 µM. 1,200 tested, 2% active;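 active means fluorescence ratio rise of at least 3 SD above the vehicle-control mean, seen in both replicates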;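 further: 0% = vehicle mean plus 3 SD and 100% = vehicle minus no-stimulus blank window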
KCNQ2 W236L MoA: potentiators of retigabine-insensitive KCNQ2 W236L, mechanism study for KCNQ2 potentiator project, cell-based, rat KCNQ2 W236L, CHO, automated patch clamp; shares compounds with KCNQ2 enhance; automated patch clamp current; current increase over 3SD of negative controls (%), hits give high values, % at 25 µM; 940 tested, 10% active; AID 2558, 2010;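 active means current increase at least 3 SD of the untreated controls above them in both duplicate recordings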
An asterisk follows results filed as active; i = inactive; · = no result shown.

SMILES	KCNQ2 inh	KCNQ2 enhance	Kir21 conf inh	HEK293 Tl flux	others
CCC1=NN(C(=O)COc2ccccc2C)C(O)(c2ccncc2)C1 (centres undefined)	i	·	·	·
O=C(CSc1ccsc1[N+](=O)[O-])N1CCN(c2ccccn2)CC1	i	0.29	·	·
CCOC(=O)C1=C(C)N=c2s/c(=C\c3ccc(OCC(=O)O)cc3)c(=O)n2C1c1ccccc1OC (centres undefined)	i	1.1	·	·
CCCN(Cc1ccccc1)C(=S)NC(=O)c1ccccc1[N+](=O)[O-]	i	13*	i	450%*	CHO-K1 Tl ctr=5.8*;KCNQ1 pot spec=-22;KCNQ2 pot confirm=60*;Kir21 spec=-17;KCNQ2 W236L MoA=i
CN(C(=O)COC(=O)c1cc(S(=O)(=O)N2CCOCC2)ccc1F)C1CCS(=O)(=O)C1 (centres undefined)	i	1.6	·	·
Cc1ccc(CNC(=O)c2cn(C3CCCCC3)c(=O)c3c2c2ccccc2n3C)o1	i	·	·	·
COc1ccc(CC(=O)NNC(=O)CSc2nc(C)c(C)c(=O)[nH]2)cc1	i	0.2	·	·
Cc1ccc(C)c(NC(=O)CN(C)C(=O)c2cc([N+](=O)[O-])ccc2N2CCOCC2)c1	i	0.91	·	·
CN(C)CCN1C(=O)C(=O)/C(=C(/O)c2ccc(S(=O)(=O)N3CCOCC3)cc2)C1c1ccc(F)cc1 (centres undefined)	i	·	·	·
CC(=O)Nc1ccccc1C(=O)C(=O)Nc1cccc(C(=O)N2CC(C)CC(C)C2)c1 (centres undefined)	i	1.3	·	·
CC1(CCC(=O)N2CCCC(Nc3ccc(F)cc3)C2)CC1 (centres undefined)	i	·	51%*	i
C=CCOc1ccn(C)c(=O)n1	i	1.6	·	·
CCOC(=O)c1sc(NC(=O)CSc2n[nH]c(CC(C)C)n2)nc1C	i	1.4	·	·
Cc1ccccc1NC(=S)N1CCN(c2ccccc2Cl)CC1	i	·	·	·
S=c1[nH]nc(-c2cccs2)n1/N=C/c1cn(-c2ccccc2)nc1-c1cccs1	i	6.9*	i	i	CHO-K1 Tl ctr=-1;KCNQ1 pot spec=80*;KCNQ2 pot confirm=-3;Kir21 spec=-34;KCNQ2 W236L MoA=i
COc1cccc(CN(C)C(=O)CNC(=O)c2ccc3c(c2)OCO3)c1OC	i	0.6	·	·
COC(=O)CN1C(=O)Nc2ccc(Br)cc2C1c1ccccc1 (centres undefined)	i	6.7*	i	i	CHO-K1 Tl ctr=-16;KCNQ1 pot spec=-10;KCNQ2 pot confirm=52*;Kir21 spec=-48;KCNQ2 W236L MoA=i
COc1ccccc1NCC(O)Cn1c2ccccc2c2ccccc21 (centres undefined)	i	0.4	·	·
Cc1ccccc1CN(C)CC(=O)NC(C)CCc1ccccc1 (centres undefined)	-6.6*	-6.6	34%*	i
CN(Cc1cccc(C(F)(F)F)c1)C(=O)C1CCC(=O)N(CC2CCCCC2)C1 (centres undefined)	i	·	·	·
COc1cc(C(=S)N2CCOCC2)ccc1OS(=O)(=O)c1ccccc1[N+](=O)[O-]	i	1.4	·	·
CC(=O)Nc1cc2nc(C)n(Cc3ccccc3)c2nc1C	i	·	·	·
CCCc1nnc(NC(=O)c2nc(S(=O)(=O)Cc3cccc(C)c3)ncc2Cl)s1	i	15*	·	·	CHO-K1 Tl ctr=-11;KCNQ1 pot spec=-46;KCNQ2 pot confirm=99*;Kir21 spec=-72;KCNQ2 W236L MoA=34%*
O=C(Oc1ccc(C(=S)N2CCOCC2)cc1Br)c1ccccc1F	i	·	·	·
Cc1ccccc1Nc1nc(NCc2ccco2)c2ccccc2n1	-6.3*	-6.3	16%*	i
